Structures are written as SMILES. Out of some 300,000 compounds screened, about 3,600 (1.2%) were called active. Cut-off read from the data, not from the text of the source: active = activation above about 30% (passing the limit was not always enough); inconclusive = no clear call, values can overlap the other calls. The list comes from a sample in which actives are over-represented; it also holds similar structures and randomly drawn compounds.

The assay is described as follows: activation of beta-catenin signaling reporter – cell-based, plate reader, single point, primary screen (AID 743398).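 Note: 0% = neutral control wells and 100% = positive control wells.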 Conditions: Wnt/beta-catenin reporter cell assay, activator, at 9.35 µM, active compounds read high.
Take `COc1cc(OC)cc(C(=O)NCCN2CCC3(CC2)C(=O)NCN3c2ccccc2)c1`: the activation is 3.07% (inactive).

On to `CC(Cc1ccccc1)NCCC(c1ccccc1)c1ccccc1` (stereo not given), for which the activation was 42% (active).

Take `CC(Cc1ccccc1)NC=O` (stereo not given): the activation was -1.03% (inactive).

For the molecule `CC(=O)NC(=O)NC(C)Cc1ccccc1` (stereo not given), the activation is -4.37% (inactive).

Consider `Brc1ccc2c(c1)CNCc1cnnn1-2`, for which the activation is -2.63% (inactive).

The record behind these values is PubChem BioAssay AID743398 (Broad Institute, 2014).
